Data taken from PubChem BioAssay (Tox21).
Records with an inconclusive call do not appear. Activity calls are given as the source filed them. Unless noted, the call rests on the fitted dose curve; in most records, active means well fitted curve in the direction sought with a large enough effect in the repeat runs; inconclusive means weak or mixed curves; inactive means no such curve, though single readings can be large; an effect the other way counts as inactive or inconclusive.

Legend:
[1] = qHTS assay to identify small molecule agonists of the endoplasmic reticulum stress response signaling pathway - cell viability counter screen (AID 1159517; calls by dose curve; further: nearly all actives have a fitted effect of over 50% in size; further: potency means the concentration at half of the fitted maximal effect); conditions: ESRE-bla HeLa viability, CellTiter-Glo luminescence, 5 h; series mostly up to 61 µM
In short: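 Cytotoxicity of test compounds toward ESRE-bla HeLa cells was assessed after 5 hr exposure. The luminescent CellTiter-Glo signal was measured 30 min after reagent addition.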

[2] = qHTS assay to identify small molecule antagonists of the retinoid-related orphan receptor gamma (ROR-gamma) signaling pathway - cell viability counter screen (AID 1159520); conditions: Tet-on RORgamma CHO cells viability, ATP luminescence, 16 h; series mostly up to 92.4 µM; further: nearly all actives have a fitted effect of over 50% in size; further: potency means the concentration at half of the fitted maximal effect; on activity, negative = cytotoxicity: on the % scale 0 is the no-effect control and ±100 the full control effect
In short: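 Tet-on ROR gamma CHO cells (1,000/well) were plated 4 hr, given compounds in DMSO for 2 hr at 37 C, then induced with 1 uM final doxycycline for 16 hr. Viability was read as ATP by CellTiter-Glo luminescence after 30 min.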

[3] = molecular target: Nuclear receptor ROR-gamma (Homo sapiens) (UniProt P51449); assay: qHTS assay to identify small molecule antagonists of the retinoid-related orphan receptor gamma (ROR-gamma) signaling pathway (AID 1159521; further: nearly all actives have a fitted effect of over 50% in size; further: potency means the concentration at half of the fitted maximal effect;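 on activity change, negative = inhibition: CHO cells with doxycycline inducible ROR-gamma driving an RORE luciferase reporter; top concentration of the series differs between compounds; on the % scale 0 is the no-effect control and ±100 the full control effect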); conditions: Tet-on RORgamma CHO cells, RORE-luciferase, 16 h; series mostly up to 92.4 µM
In short: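 Inducible-expression reporter assay: doxycycline (1 uM final) switched on RORγ in CHO cells bearing a ROR response element-luciferase construct, with test compounds present from 2 h beforehand. Decreased luminescence after 16 h defined antagonist activity.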

[4] = qHTS assay to identify small molecule agonists of the RXR signaling pathway - cell viability counter screen (AID 1159529); conditions: RXR-alpha-bla HEK293T viability, CellTiter-Glo, 16 h; series mostly up to 76.8 µM; further: nearly all actives have a fitted effect of over 50% in size; further: potency means the concentration at half of the fitted maximal effect
In short: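 Counter screen: CellTiter-Glo luminescence. Cells: RXR-alpha-UAS-bla HEK 293T. Medium: 2% charcoal-stripped FBS. Treatment: 16 h, 37 C. Reagent incubation: 30 min, RT.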

[5] = qHTS assay to identify small molecule agonists of the vitamin D receptor (VDR) signaling pathway - cell viability counter screen (AID 743224); conditions: VDR-bla HEK293T viability, CellTiter-Glo luminescence, 16 h; series mostly up to 62.6 µM; further: nearly all actives have a fitted effect of over 50% in size; further: potency means the concentration at half of the fitted maximal effect; on activity change, negative = cytotoxicity: on the % scale 0 is the no-effect control and ±100 the full control effect
In short: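 CellTiter-Glo viability readout on VDR-bla cells, measured after 16 h of compound treatment at 37C in the same wells.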

[6] = qHTS assay to identify small molecule agonists of the AP-1 signaling pathway - cell viability counter screen (AID 1159525; calls by dose curve; further: nearly all actives have a fitted effect of over 55% in size; further: potency means the concentration at half of the fitted maximal effect); conditions: ME-180 AP-1-bla cells viability, ATP luminescence, 5 h; series mostly up to 76.8 µM
In short: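 Each titration point was normalised to DMSO and tetra n-octyl ammonium bromide controls. The read was Cell Titer Glo luminescence after 30 min at RT, following 5 h compound exposure of ME-180 AP-1-bla cells at 37 °C.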

[7] = qHTS assay to identify small molecule agonists of the AP-1 signaling pathway (AID 1159526; calls by dose curve; further: on the % scale 0 is the no-effect control and ±100 the full control effect); conditions: ME-180 (cervical carcinoma) AP-1-bla reporter, beta-lactamase FRET ratio, 5 h; series mostly up to 76.8 µM
[8] = qHTS assay to identify small molecule antagonists of the vitamin D receptor (VDR) signaling pathway - cell viability counter screen (AID 743225); conditions: VDR-bla HEK293T viability, CellTiter-Glo luminescence, 16 h; series mostly up to 61 µM
In short: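 Same-well multiplex: following 16 h treatment of HEK 293T cells carrying a UAS-driven beta-lactamase reporter with compound and agonist (3 nM final), and a 2 h FRET substrate step, CellTiter-Glo was added and luminescence read after 30 min.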

CSc1c(Cl)c(Cl)c(Cl)c(Cl)c1Cl
inactive: Potency [2] | Potency [3]
active: Potency [1] 54.6 µM | Potency [4] 43.4 µM

COc1cc(C(C)C)c2c(c1)S(=O)(=O)N(COc1cc(=O)n3cccc(OCCN4CCCCC4)c3n1)C2=O
inactive: Potency [5] | Potency [1] | activity, negative = cytotoxicity [2] -0.0922% [at 19 µM] | activity change, negative = inhibition [3] -4.73% [at 19 µM] | viability change, negative = cytotoxic [6] -17.4% [at 15.8 µM] | activation [7] 7.65% [at 15.8 µM] | activity change, negative = cytotoxicity [4] -5.15% [at 15.8 µM]

O=C1NCN(c2ccccc2)C12CCN(CCCC(c1ccc(F)cc1)c1ccc(F)cc1)CC2
active: Potency [1] 23.9 µM | Potency [2] 33.5 µM | Potency [3] 26.6 µM | Potency [6] 21.3 µM | Potency [4] 21.3 µM

CCC(C)c1cc([N+](=O)[O-])cc([N+](=O)[O-])c1OC(=O)OC(C)C (centres undefined)
inactive: Potency [6]
active: Potency [5] 54.9 µM | Potency [8] 34.7 µM | Potency [1] 34.7 µM | Potency [2] 61.1 µM | Potency [3] 19.3 µM

O=C1c2c(O)ccc([N+](=O)[O-])c2C(=O)c2c([N+](=O)[O-])ccc(O)c21
active: Potency [5] 10.9 µM | Potency [8] 9.68 µM | Potency [1] 24.3 µM | Potency [2] 27.1 µM | Potency [3] 24.1 µM | Potency [6] 24.3 µM | Potency [4] 17.2 µM
